# Test results published in PubChem BioAssay (NCATS).
# Results filed as inconclusive are left out. Unmarked numbers belong to inactive results. Active and inactive are the calls of the source. Calls come from the whole dose curve. Starred links: 1 amine or outer side, 2 acyl side, 3 side chain; linkers in the order of their positions; H or OH if unused. Positions of bridges follow the written chain, without caps; N, C: chain ends. Non-standard residues stand in square brackets, D forms with d. Residues, ends and D or L forms follow the SMILES beside them. ξ: configuration not given here. *: point of attachment. ΔAla(3-NHCONH2) = NC(=O)NC=C(N)C(=O)O; X1 = NC1=NCCC(C(N[*:1])C(=O)[*:2])N1; ξβ3hOrn = NCCCC(N)CC(=O)*; Dap = NC[CH](N)C(=O)O
# Test: Primary qHTS for inhibitors of SARS-S pseudo-typed particle cell entry (AID 1479145); note: nearly all actives have a fitted effect of over 45% in size
# Details: SARS-S pseudotyped particle cell entry, luciferase reporter; series mostly up to 57.1 µM; activity change, negative = inhibition: at the top concentration
# % is set by controls: 0 for no effect and ±100 for the full control effect; potency is the fitted concentration of half-maximal effect.
Compound,outcome,"activity change, negative = inhibition",Potency
O=C(NCCN1CCOCC1)c1ccc(Cl)cc1,inactive,,
CN(C)[C@@H]1C(=O)C(C(N)=O)=C(O)[C@@]2(O)C(=O)C3=C(O)c4c(O)ccc(Cl)c4[C@@H](O)[C@H]3C[C@@H]12,,0.3%,
CCC[C@H](N[C@@H](C)C(=O)N1[C@H](C(=O)O)C[C@@H]2CCCC[C@@H]21)C(=O)OCC,inactive,,
CCOC(=O)c1ncn2c1CN(C)C(=O)c1cc(F)ccc1-2,inactive,,
CCCSc1ccc2nc(NC(=O)OC)[nH]c2c1,inactive,,
CCCNC(=O)NS(=O)(=O)c1ccc(Cl)cc1,inactive,,
N[C@@H](C(=O)N[C@@H]1C(=O)N2C(C(=O)O)=C(Cl)CS[C@H]12)c1ccccc1,,-16.1% [at 11.4 µM],
COC(=O)[C@@H]1CC2=CC(=O)CC[C@]2(C)[C@@]23O[C@@H]2C[C@@]2(C)[C@@H](CC[C@@]24CCC(=O)O4)[C@H]13,inactive,,
CCCCCOC(=O)Nc1nc(=O)n([C@@H]2O[C@H](C)[C@@H](O)[C@H]2O)cc1F,inactive,,
CN/C(=C\[N+](=O)[O-])NCCSCc1ccc(CN(C)C)o1,inactive,,
Cc1ccc(-n2[nH]c(C)c(N=Nc3cccc(-c4cccc(C(=O)O)c4)c3O)c2=O)cc1C,inactive,,
C[C@H]1[C@H](NC(=O)/C(=N/OC(C)(C)C(=O)O)c2csc(N)n2)C(=O)N1S(=O)(=O)O (stereo in doubt),,-17.6%,
CCCN1C[C@H](CSC)C[C@@H]2c3cccc4[nH]cc(c34)C[C@H]21,,-13.4%,
Oc1ccc(C2CNCCc3c2cc(O)c(O)c3Cl)cc1 (centres undefined),inactive,,
CC(=O)O[C@]1(C(C)=O)CC[C@H]2[C@@H]3C=C(C)C4=CC(=O)CC[C@]4(C)[C@H]3CC[C@@]21C,,-15.4%,
COc1cc(C(=O)NCc2ccc(OCCN(C)C)cc2)cc(OC)c1OC,inactive,,
CC(=O)N(O)CCCCCNC(=O)CCC(=O)N(O)CCCCCNC(=O)CCC(=O)N(O)CCCCCN,,-18.1%,
CC(C)[N+](C)(CCOC(=O)C1c2ccccc2Oc2ccccc21)C(C)C,,-28.6%,
CC(C)C[C@H](NC(=O)[C@H](Cc1ccccc1)NC(=O)c1cnccn1)B(O)O,,-98.2%,
CN(C)c1nc(N(C)C)nc(N(C)C)n1,,-29.5%,

Compound,outcome,"activity change, negative = inhibition",Potency
Nc1nnc(-c2cccc(Cl)c2Cl)c(N)n1,inactive,,
O=C1CCC(N2C(=O)c3ccccc3C2=O)C(=O)N1 (centres undefined),,-2.74%,
CC[C@@]1(O)C(=O)OCc2c1cc1n(c2=O)Cc2cc3c(CN(C)C)c(O)ccc3nc2-1,,,3.16 µM (active)
CCCCc1oc2ccc(NS(C)(=O)=O)cc2c1C(=O)c1ccc(OCCCN(CCCC)CCCC)cc1,,,22.4 µM (active)
COc1cc(Cc2cnc(N)nc2N)cc(OC)c1OC,,-0.0342%,
CCCN[C@H]1CCc2nc(N)sc2C1,,-13.5%,
CN(C)c1cc(NC(=O)CNC(C)(C)C)c(O)c2c1C[C@@H]1C[C@H]3[C@H](N(C)C)C(=O)C(C(N)=O)=C(O)[C@@]3(O)C(=O)C1=C2O,,-21.8%,
CC(C)(C)NC(=O)[C@@H]1CN(Cc2cccnc2)CCN1C[C@@H](O)C[C@@H](Cc1ccccc1)C(=O)N[C@H]1c2ccccc2C[C@H]1O,,-17.1%,
Cc1nc(Nc2ncc(C(=O)Nc3c(C)cccc3Cl)s2)cc(N2CCN(CCO)CC2)n1,,-72.7%,
CNCC[C@@H](Oc1ccccc1C)c1ccccc1,,-11.3%,
CC(=O)SC[C@@H](C)C(=O)N1CCC[C@H]1C(=O)N[C@@H](Cc1ccccc1)C(=O)O,,-25.8%,
C=C(CC)C(=O)c1ccc(OCC(=O)O)c(Cl)c1Cl,inactive,,
CCN(CC)CCNC(=O)c1cc(Cl)c(N)cc1OC,inactive,,
COc1cc(C(C)=O)ccc1OCCCN1CCC(c2noc3cc(F)ccc23)CC1,,,22.4 µM (active)
Nc1ccn([C@@H]2O[C@H](CO)[C@@H](O)C2(F)F)c(=O)n1,,,0.794 µM (active)
NCCCC(N)CC(=O)NCC1NC(=O)C(CO)NC(=O)C(N)CNC(=O)C(C2CCN=C(N)N2)NC(=O)C(=CNC(N)=O)NC1=O (stereo not drawn) (H-[Dap]S[Dap](ξβ3hOrn)[ΔAla(3-NHCONH2)][X1]; lactam 1-C; configuration not given here),inactive [at 0.573 µM],,
NCCC(O)(P(=O)(O)O)P(=O)(O)O,inactive,,
Clc1ccc(C(c2ccccc2Cl)C(Cl)Cl)cc1 (centres undefined),,0.293%,
C1N2CN3CN1CN(C2)C3,inactive,,
